In the antibiotic and cytotoxicity screens of Wong et al. (2023):
In all, about 39,000 compounds went through this assay and about 3,300 (8.5%) were called active. What follows is part of a selection rich in actives, with near analogues and random picks from the rest.

Test system: HepG2
Assay: cytotoxicity call (relative viability < 0.9)
Conditions: 10 µM

SMILES | cytotoxicity call
COc1ccc(NC(=O)Nc2ccc3c(c2)C(=O)N([C@@H](C)CO)C[C@@H](C)[C@@H](CN(C)C(=O)Nc2ccc(C(F)(F)F)cc2)OCCCC[C@@H](C)O3)cc1 | inactive
C[C@H]1CN([C@@H](C)CO)C(=O)Cc2cc(NC(=O)Nc3ccc(C(F)(F)F)cc3)ccc2O[C@H]1CN(C)CC1CCCCC1 | active
C[C@@H]1CN([C@@H](C)CO)C(=O)c2cc(NS(=O)(=O)c3ccc(Cl)cc3)ccc2O[C@H]1CN(C)Cc1ccc(Oc2ccccc2)cc1 | inactive
Cc1ccc(S(=O)(=O)N(C)C[C@@H]2Oc3c(NC(=O)Nc4cccc5ccccc45)cccc3C(=O)N([C@H](C)CO)C[C@H]2C)cc1 | inactive
COc1cc2c(cc1OC)-c1c(oc3cc4c(cc3c1=O)CCO4)CO2 | inactive
C[C@@H]1CCCCO[C@@H](CN(C)Cc2ccc(C(=O)O)cc2)[C@H](C)CN([C@@H](C)CO)C(=O)c2cc(NC(=O)c3ccccc3)ccc2O1 | inactive
O=C(OCc1ccccc1)c1cccnc1 | active
C[C@@H]1CCCCO[C@@H](CN(C)Cc2ccc3c(c2)OCO3)[C@@H](C)CN([C@@H](C)CO)C(=O)c2cc(NS(=O)(=O)c3ccc(Cl)cc3)ccc2O1 | active
C[C@@H]1CN([C@@H](C)CO)C(=O)c2ccccc2-c2ccccc2CO[C@H]1CN(C)Cc1ccccc1C(F)(F)F | inactive
CCNC(=O)C[C@H]1C=C[C@@H](NC(=O)C2CC2)[C@@H](CO)O1 | inactive
O=C(NCc1ccccn1)C1CCNCC1 | inactive
C[C@H](CO)N1C[C@H](C)[C@@H](CN(C)Cc2ccc(Cl)c(Cl)c2)Oc2c(NC(=O)Nc3ccc(F)cc3)cccc2C1=O | inactive
C=CC[C@@H](CC(=O)N(CCO)Cc1ccccc1)C(=O)N[C@H](COC(=O)[C@@H](CC=C)Cc1ccc(F)cc1)Cc1c[nH]c2ccccc12 | active
O=C(C[C@@H]1CC[C@H]2[C@@H](COC[C@@H](O)CN2C(=O)Nc2ccc3c(c2)OCO3)O1)N1CCN(c2ccccc2)CC1 | inactive
CCc1nc2ccc(C(=O)NCCOc3ccc(OC)cc3)cn2c1N(CC)Cc1cccc(Br)c1 | inactive
CC(C)C1=CC2=CCC3C(C)(C(=O)O)CCCC3(C)C2CC1 (configuration not stated) | inactive
COc1ccc(NC(=O)Nc2ccc3c(c2)C(=O)N([C@H](C)CO)C[C@H](C)[C@H](CN(C)CC2CCCCC2)OCCCC[C@H](C)O3)cc1 | inactive
CO[C@H]1/C=C\C=C(/C)C(=O)NC2=CC(=O)C(NCCN(C)C)=C(C[C@@H](C)C[C@H](OC)[C@H](O)[C@@H](C)/C=C(\C)[C@@H]1OC(N)=O)C2=O | active
C[C@@H]1CN([C@@H](C)CO)C(=O)Cc2cc(NC(=O)Nc3cccc4ccccc34)ccc2O[C@@H]1CN(C)Cc1ccccc1 | active
C[C@@H]1CCCCO[C@H](CN(C)CC2CCCCC2)[C@H](C)CN([C@H](C)CO)C(=O)c2cc(NC(=O)Nc3ccc4c(c3)OCO4)ccc2O1 | inactive
C[C@@H]1CCCCO[C@@H](CN(C)C(=O)Nc2ccc(C(F)(F)F)cc2)[C@H](C)CN([C@@H](C)CO)C(=O)c2cc(NC(=O)NC3CCCCC3)ccc2O1 | inactive

SMILES | cytotoxicity call
CC(C)[Si](C#C[Si](C(C)C)(C(C)C)C(C)C)(O[C@H](C)c1cn(Cc2cccc(Cl)c2)nn1)C(C)C | inactive
C[C@@H](NC(=O)C[C@@H]1C=C[C@H](NC(=O)CN2CCOCC2)[C@H](CO)O1)c1ccccc1 | inactive
COc1ccc(-c2cnc3c(c2)C(=O)N([C@@H](C)CO)C[C@@H](C)[C@H](CN(C)C(=O)Cc2ccccn2)O3)cc1 | inactive
C[C@@H]1CN([C@@H](C)CO)C(=O)CCCn2nncc2CO[C@@H]1CN(C)C(=O)Nc1ccc(C(F)(F)F)cc1 | inactive
C[C@@H]1CCCCO[C@@H](CN(C)Cc2ccc(Cl)c(Cl)c2)[C@@H](C)CN([C@@H](C)CO)C(=O)c2cc(NS(=O)(=O)c3ccccc3)ccc2O1 | inactive
C[C@@H]1CN([C@@H](C)CO)C(=O)c2cccc(NC(=O)Nc3ccc(C(F)(F)F)cc3)c2O[C@@H]1CN(C)Cc1ccc2c(c1)OCO2 | active
Cc1cc(C(=O)Nc2cccc3c2O[C@H](CN(C)C(=O)Nc2c(C)noc2C)[C@H](C)CN([C@H](C)CO)C3=O)n(C)n1 | inactive
CO[C@@H]1CN(C)C(=O)c2cc(NC(=O)Nc3cccc(F)c3)ccc2OC[C@@H](C)N(C(=O)Nc2c(C)noc2C)C[C@H]1C | inactive
COc1ccc(C(=O)Nc2cccc(CN3C(=O)[C@@]4(O[C@@H](CC(=O)N5Cc6ccccc6C[C@H]5CO)[C@H]([Si](C)(C)c5ccc(OC)cc5)[C@H]4C)c4ccccc43)c2)cc1 | active
C[C@@H]1CCCCO[C@H](CN(C)C(=O)Nc2cccc3ccccc23)[C@@H](C)CN([C@@H](C)CO)C(=O)c2cc(NC(=O)C3CCCCC3)ccc2O1 | inactive
O=[N+]([O-])c1ccc(O)c2ncccc12 | active
C[C@H](CO)N1C[C@H](C)[C@H](CN(C)C(=O)Nc2cccc3ccccc23)Oc2ccc(NC(=O)Nc3ccc4c(c3)OCO4)cc2C1=O | inactive
O=C(O)CNC(=O)C1CCC1 | inactive
C[C@@H]1CCCCO[C@@H](CN(C)Cc2ccc(C(=O)O)cc2)[C@H](C)CN([C@H](C)CO)C(=O)c2cc(NS(=O)(=O)c3ccccc3)ccc2O1 | inactive
C[C@H]1CN([C@@H](C)CO)S(=O)(=O)c2ccc(-c3cccc(C#N)c3)cc2O[C@@H]1CN(C)C(=O)c1ccncc1 | inactive
COc1ccc2c3c([nH]c2c1)[C@@H](CO)N(Cc1ccccc1)C[C@]13CCN(CC1)C(=O)Nc1cccc(c1)F | inactive
COC(=O)C1=C(C)NC(C)=C(C(=O)OCC(C)C)C1c1ccccc1[N+](=O)[O-] (configuration not stated) | inactive
C[C@@H]1CCCCO[C@@H](CN(C)CC2CCCCC2)[C@H](C)CN([C@@H](C)CO)C(=O)c2cc(NC(=O)Nc3cccc4ccccc34)ccc2O1 | active
C[C@H](CO)N1C[C@H](C)[C@@H](CN(C)S(=O)(=O)c2cccs2)Oc2c(NC(=O)CCCN(C)C)cccc2C1=O | inactive
CCCN(C)C[C@@H]1OCCCC[C@@H](C)Oc2ccc(NC(=O)CCC(F)(F)F)cc2C(=O)N([C@@H](C)CO)C[C@@H]1C | inactive
CC(=O)O[C@H]1C[C@](C)(O)C2=C[C@@H](O)[C@@](C)(O)[C@@H]2[C@H]2OC(=O)[C@@H](C)[C@@H]21 | inactive
